# Test results taken from PubChem BioAssay (NCATS).
# Where “and” joins values, the source holds several entries; their conditions need not be identical. Identical values can stand only once. Unmarked numbers belong to inactive results. Records with an inconclusive call do not appear. Calls of active or inactive are those of the source. Unless noted, the call rests on the fitted dose curve; in most records, active means well fitted curve in the direction sought with a large enough effect; inconclusive means small, poorly fitted or top-dose-only effect, or another doubt; inactive means no such curve, though single readings can be large; an effect the other way counts as inactive or inconclusive.
# How the values were obtained:
# [1] = target: Mitogen-activated protein kinase 10 (Mus musculus) (UniProt Q61831); experiment: JNK3 AlphaScreen Assay (AID 530; active means well fitted curve in either direction with a large enough effect, not every such curve was filed as active;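 further: kinase came from lysate of stimulated human HepG2 cells; signal reports phosphorylation of biotinylated GST-cJun 1-79 at Ser73 with 10 µM ATP; on the % scale 0 is the no-effect control and ±100 the full control effect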)
# Procedure, shortened: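 Phosphorylation of biotinylated GST-cJun(1-79) at Ser73 is measured by AlphaScreen proximity luminescence. Enzyme is JNK3 in HepG2 lysates activated with interleukin-1beta and tumor necrosis factor alpha; ATP is 10 uM final.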
# [2] = Cell Viability - Jurkat (AID 426;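 active means dose-dependent loss of cell ATP signal giving a full or clear fitted curve, ranked by lower potency value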;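 further: potency means the concentration at half of the fitted maximal effect; cells exposed to compound for 40 hours at 37 °C before ATP read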); conditions: qHTS
# Procedure, shortened: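 Cytotoxicity taken as drop in cellular ATP (CellTiter-Glo luminescence, 20 min room temperature) after 40 hr, 37C treatment of 5000 Jurkat Clone E6-1 cells per well; concentration-response fitted with Hill equation for AC50.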
# [3] = Cell Viability - Hek293 (AID 427;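 active means compounds whose dose-response curve shows a full or clear partial loss of cell viability, called from curve shape rather than a numeric limit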;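 further: potency means the concentration at half of the fitted maximal effect; cells exposed to compound for 40 hours at 37 °C before reading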); conditions: qHTS
# Procedure, shortened: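 AC50 values derive from Hill-modelled concentration-response of ATP-based luminescence, normalized between DMSO-only and 100 uM tamoxifen controls. Cells were exposed in complete culture medium for 40 hr at 37 °C before detection.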
# [4] = Cell Viability - HepG2 (AID 433; calls by dose curve;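 further: potency means the concentration at half of the fitted maximal effect; potency for ATP loss meaning cytotoxicity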); conditions: qHTS
# Procedure, shortened: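 Cytotoxicity is scored as loss of intracellular ATP in HepG2 cells exposed to compounds for 40 h. Concentration-response curves, normalized to DMSO and 100 uM tamoxifen, give AC50 values.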
# [5] = Cell Viability - NIH 3T3 (AID 541); conditions: NIH 3T3 cell viability, qHTS; activity change, negative = cytotoxicity: at 92.2 µM (top of the series); further: nearly all actives have a fitted effect of over 25% in size; further: potency means the concentration at half of the fitted maximal effect;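 on activity change, negative = cytotoxicity: plate controls were DMSO alone for no effect and tamoxifen positive control for full effect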
# Procedure, shortened: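 Intracellular ATP (CellTiter-Glo luminescence, 20 min at room temperature) measured after 40 hr compound exposure at 37 °C of 1000 NIH 3T3 mouse fibroblasts/well in complete medium; AC50 derived by Hill-equation modelling of qHTS concentration-response curves.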
# [6] = Cell Viability - H-4-II-E (AID 543); further: nearly all actives have a fitted effect of over 35% in size; further: potency means the concentration at half of the fitted maximal effect
# Procedure, shortened: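 CellTiter-Glo luminescence (intracellular ATP) measured after 40 h compound exposure at 37 °C in H-4-II-E rat hepatoma cells seeded at 1500/well. Values are AC50s fitted with the standard Hill equation.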
# [7] = Cellular Toxicity (caspase-3) Jurkat (AID 655); conditions: Jurkat caspase-3 activation, luminescence; caspase-3 activation: at 92.2 µM (top of the series), DMSO = 0%, tamoxifen = 100%;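 further: cells exposed to compound for 16 h at 37 °C before reading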
# Procedure, shortened: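 Caspase 3/7 activation is scored as increased luminescence in Jurkat cells cultured with compound for 16 hours in complete medium. AC50 values come from Hill fits of qHTS concentration-response data normalized to DMSO and 100 uM tamoxifen controls.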
# [8] = Cellular Toxicity (caspase-3) SHSY5Y (AID 657);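 further: cells exposed to compound for 16 hours at 37 °C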; further: potency means the concentration at half of the fitted maximal effect
# Procedure, shortened: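 Cells plated and incubated 5 h at 37 °C, dosed over a concentration range, incubated 16 h, then given Caspase-Glo 3/7 reagent for 1 h at room temperature before luminescence reading. Staurosporine (10 uM) defined full stimulation.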
# [9] = Cellular Toxicity (caspase-3) BJ (AID 658); conditions: Potency: caspase-3 activation;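 further: 0% = DMSO basal and 100% = 10 µM staurosporine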
# Procedure, shortened: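 Plated BJ cells (1000/well) rested 5 hr, received compound for 16 hr at 37 °C, then Caspase-Glo 3/7 reagent for 1 hr at room temperature before luminescence reading.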
# [10] = Cellular Toxicity (caspase-3) MRC-5 (AID 659);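 further: 0% = DMSO basal and 100% = 10 µM staurosporine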
# Procedure, shortened: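 Apoptosis readout in MRC-5 cells: luciferase light generated after caspase 3/7 cleaves a peptide-aminoluciferin substrate, measured post 16 hr compound incubation at 37 °C.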
# [11] = Cellular Toxicity (caspase-3) SK-N-SH (AID 661); conditions: SK-N-SH caspase-3 activation, qHTS; caspase-3 activation: at 91.7 µM (top of the series), DMSO as zero, staurosporine as full;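 further: 0% = DMSO basal and 100% = 10 µM staurosporine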
# Procedure, shortened: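 Caspase 3/7 activation was read by luminogenic substrate cleavage after 16 hour treatment of SK-N-SH cells. Signal was scaled between DMSO and 10 uM staurosporine, and concentration-response data were fitted with the Hill equation for AC50.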
# [12] = Cellular Toxicity (caspase-3) H-4-II-E (AID 663); conditions: H-4-II-E rat hepatoma; Potency: caspase-3 activation; caspase-3 activation: at 92.2 µM (top of the series), scaled: DMSO 0%, 100 µM tamoxifen 100%; further: potency means the concentration at half of the fitted maximal effect
# Procedure, shortened: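 Caspase 3/7 activation measured in H-4-II-E cells in complete culture medium after 16 hr treatment at 37 °C, using luciferase-coupled substrate readout; AC50 values come from Hill-equation fits of normalized concentration-response data.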
# [13] = Cellular Toxicity (caspase-3) Hek293 (AID 664); conditions: HEK293 caspase-3 activation, DMSO = 0%, 100 µM tamoxifen = 100%; at 92.2 µM (top of the series);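 further: cells exposed to compound for 16 h at 37 °C before readout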
# Procedure, shortened: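 Concentration-response qHTS: caspase 3/7 activation measured by luminescent aminoluciferin substrate cleavage after 16 h compound exposure of Hek 293 cells. AC50 from Hill equation, with DMSO as basal and 100 uM tamoxifen as 100%.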
# [14] = Cellular Toxicity (caspase-3) NIH 3T3 (AID 666);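 further: caspase signal read after 16 h compound exposure; 0% = DMSO basal and 100% = 100 µM tamoxifen stimulation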
# Procedure, shortened: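 Caspase-Glo 3/7 luminescence reported caspase activation in 1000 NIH 3T3 cells/well after 16 h compound exposure at 37 C. DMSO set basal and 100 uM tamoxifen set 100% stimulation; concentration-response modeled with the Hill equation for AC50.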
# [15] = MultiTox-Fluor Cytotoxicity Assay - LYMP1-001 - Dead Cells (AID 946); further: potency means the concentration at half of the fitted maximal effect
# Procedure, shortened: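 In this qHTS, 15 uM tetraoctylammonium bromide defined 100% and DMSO defined basal activity. Lymphoblastoid cells (LYMP1-001, 2500 per well) received compound for 16 hr at 37 C before a fluorogenic dead-cell substrate readout at 485/520 nm.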
# [16] = Cell Viability - LYMP1-003 - Assay at 24 hr (AID 963); further: potency means the concentration at half of the fitted maximal effect
# Procedure, shortened: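 Concentration-response qHTS: ATP loss measured by CellTiter-Glo luminescence after 24 h compound exposure at 37 C. Cells were LYMP1-003 human lymphoblastoid, 2500 per well. AC50 derived via standard Hill equation modeling.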
# [17] = Cell Viability - LYMP2-003 (AID 965);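 further: cells exposed to compounds for 24 h before reading; nearly all actives have a fitted effect of over 50% in size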; further: potency means the concentration at half of the fitted maximal effect;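 on activity change, negative = cytotoxicity: 0% = DMSO only and full effect = 92 µM tetraoctylammonium bromide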
# Procedure, shortened: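 Acute cytotoxicity is scored as a concentration-dependent drop in intracellular ATP, measured by luciferase luminescence in human lymphoblastoid cells treated for 24 hours at 37 C. AC50 values derive from Hill-equation modelling.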
# [18] = Cell Viability - LYMP2-007 (AID 979);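 further: cells exposed to compound for 24 h before reading; nearly all actives have a fitted effect of over 60% in size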; further: potency means the concentration at half of the fitted maximal effect;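 on activity change, negative = cytotoxicity: 0% = DMSO only and the negative end = 92 µM tetraoctylammonium bromide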
# Procedure, shortened: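 AC50 values come from Hill-equation fits of luminescent intracellular ATP (CellTiter-Glo, 30 min, room temperature) following 24 h compound exposure at 37 C. Cells: LYMP2-007 lymphoblastoid line, 2500 per well, in complete culture medium.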
# [19] = Cell Viability - LYMP1-002 - Assay at 24 hr (AID 993); further: potency means the concentration at half of the fitted maximal effect; on activity change, negative = cytotoxicity: on the % scale 0 is the no-effect control and ±100 the full control effect
# Procedure, shortened: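 qHTS cytotoxicity at 24 h: CellTiter-Glo ATP luminescence in lymphoblastoid line LYMP1-002 incubated with compound at 37 °C. Concentration-response modeled with the Hill equation for AC50; tetraoctylammonium bromide served as positive control.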
# [20] = target: Voltage-gated inwardly rectifying potassium channel KCNH2 (Homo sapiens) (UniProt Q12809); experiment: qHTS Assay for Small Molecule Inhibitors of the Human hERG Channel Activity (AID 588834);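 further: lower thallium flux fluorescence means stronger hERG block; nearly all actives have a fitted effect of over 50% in size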; further: potency means the concentration at half of the fitted maximal effect
# Sequence of Voltage-gated inwardly rectifying potassium channel KCNH2 (Homo sapiens) (Q12809 whole entry, looked up): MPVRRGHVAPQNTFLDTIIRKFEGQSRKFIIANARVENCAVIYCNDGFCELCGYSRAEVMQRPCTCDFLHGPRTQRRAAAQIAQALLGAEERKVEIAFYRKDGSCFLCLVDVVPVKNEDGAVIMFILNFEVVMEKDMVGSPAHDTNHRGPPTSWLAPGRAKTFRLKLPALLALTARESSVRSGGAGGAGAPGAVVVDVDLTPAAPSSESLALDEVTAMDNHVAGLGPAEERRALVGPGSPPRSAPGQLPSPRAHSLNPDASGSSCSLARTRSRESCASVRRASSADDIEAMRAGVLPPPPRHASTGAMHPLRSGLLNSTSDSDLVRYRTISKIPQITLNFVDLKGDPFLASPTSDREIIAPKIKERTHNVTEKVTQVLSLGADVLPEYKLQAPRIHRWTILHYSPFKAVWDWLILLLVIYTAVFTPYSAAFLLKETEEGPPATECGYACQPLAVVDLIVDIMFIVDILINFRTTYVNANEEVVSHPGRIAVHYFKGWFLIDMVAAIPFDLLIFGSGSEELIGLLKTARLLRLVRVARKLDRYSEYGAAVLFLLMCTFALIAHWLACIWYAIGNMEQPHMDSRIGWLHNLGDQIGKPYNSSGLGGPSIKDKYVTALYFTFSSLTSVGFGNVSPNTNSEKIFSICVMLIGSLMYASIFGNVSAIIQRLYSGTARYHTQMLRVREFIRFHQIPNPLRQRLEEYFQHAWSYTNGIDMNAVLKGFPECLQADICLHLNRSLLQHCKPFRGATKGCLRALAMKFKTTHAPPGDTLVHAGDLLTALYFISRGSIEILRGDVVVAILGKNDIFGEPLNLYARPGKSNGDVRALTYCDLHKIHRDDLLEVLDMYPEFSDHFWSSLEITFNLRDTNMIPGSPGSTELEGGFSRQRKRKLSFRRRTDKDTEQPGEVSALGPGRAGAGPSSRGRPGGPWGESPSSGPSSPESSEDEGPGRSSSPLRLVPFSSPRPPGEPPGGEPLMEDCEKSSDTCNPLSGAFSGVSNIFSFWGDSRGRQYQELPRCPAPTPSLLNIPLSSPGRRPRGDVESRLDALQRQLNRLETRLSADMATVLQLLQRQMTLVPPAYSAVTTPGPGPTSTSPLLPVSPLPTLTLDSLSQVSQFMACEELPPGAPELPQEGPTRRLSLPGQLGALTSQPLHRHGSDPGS
# Procedure, shortened: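 Cells were infected with hERG-BacMam virus for 4 hrs at room temperature, grown overnight, then seeded at 2000/well. After dye loading and roughly 10 min compound treatment, thallium influx was triggered and fluorescence recorded.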
smiles,measurement,setting,value
CCC[C@@H]1C[C@@]1(CCC)C(NC(=O)c1ccccc1)c1cccc(Cl)c1 (some centres not stated),Potency,[1],inactive
COC(=O)c1ccc(C(NC(=O)c2ccccc2)[C@]2(C)C[C@H]2C2CCCCC2)cc1 (some centres not stated),Potency,[1],inactive
CCCC[C@@H]1C[C@H]1C(NC(=O)c1ccco1)c1ccccc1 (some centres not stated),Potency,[1],inactive
CC[C@H]1C2=C3C(CC[C@H]4C(OCc5ccc(F)cc5C(F)(F)F)OC[C@](C)([C@@H]34)N(C(=O)OC(C)(C)C)C2)C(COC(C)=O)C1COC(C)=O (some centres not stated),Potency,[1],inactive
O=C(/C=C/c1ccc(O)c(O)c1)OC1C[C@](O)(C(=O)O)C[C@@H](O)[C@H]1O (some centres not stated),Potency,[2],> 92 µM
same,Potency,[3],> 92 µM
same,Potency,[4],> 92 µM
same,Potency,[1],inactive
same,Potency,[5],inactive
same,Potency,[6],inactive
same,Potency,[7],inactive
same,Potency,[8],inactive
same,Potency,[9],inactive
same,outcome,[10],inactive
same,caspase-3 activation,[11],0.0888% and -0.0196%
same,caspase-3 activation,[12],0.575% and -0.278%
same,caspase-3 activation,[13],0.862% and -1.58%
same,Potency,[14],inactive
same,Potency,[15],inactive
same,Potency,[16],inactive
same,Potency,[17],inactive
same,Potency,[18],inactive
same,Potency,[19],inactive
same,Potency,[20],inactive
Oc1ccc2cc(SSc3ccc4cc(O)ccc4c3)ccc2c1,Potency,[2],36.7 µM (active)
same,Potency,[3],46.2 µM (active)
same,Potency,[4],> 92 µM
same,Potency,[6],50.1 µM (active)
same,Potency,[7],inactive
same,Potency,[8],inactive
same,Potency,[9],inactive
same,outcome,[10],inactive
same,caspase-3 activation,[11],10.2%
same,caspase-3 activation,[12],4.17%
same,caspase-3 activation,[13],15.1%
same,Potency,[14],inactive
same,Potency,[15],inactive
same,Potency,[16],50.1 µM (active)
same,Potency,[18],39.8 µM (active)
same,Potency,[19],50.1 µM (active)
same,Potency,[20],44.7 µM (active)
c1ccc2c(c1)-c1cccc3c1c-2cc1ccccc13,Potency,[2],> 92 µM
same,Potency,[3],> 92 µM
same,Potency,[4],> 92 µM
same,Potency,[7],inactive
same,Potency,[8],inactive
same,Potency,[9],inactive
same,outcome,[10],inactive
same,caspase-3 activation,[11],2.25%
same,caspase-3 activation,[12],11.1%
same,caspase-3 activation,[13],-2.54%
same,Potency,[14],inactive
same,Potency,[15],inactive
same,Potency,[16],inactive
same,Potency,[17],inactive
same,Potency,[18],inactive
same,Potency,[19],inactive
same,Potency,[20],inactive
CNc1ccc(O)cc1,Potency,[2],2.14 µM (active)
same,Potency,[3],40.8 µM (active)
same,Potency,[4],59.6 µM (active)
same,Potency,[1],inactive
same,Potency,[5],25.1 µM (active)
same,Potency,[6],20 µM (active)
same,Potency,[8],inactive
same,Potency,[9],inactive
same,outcome,[10],inactive
same,caspase-3 activation,[11],-7.58%
same,caspase-3 activation,[12],-5.23%
same,caspase-3 activation,[13],-11.1%
same,Potency,[15],25.1 µM (active)
same,Potency,[16],25.1 µM (active)
same,Potency,[17],5.01 µM (active)
same,Potency,[18],6.31 µM (active)
same,Potency,[19],15.8 µM (active)
same,Potency,[20],inactive
C=CC(=O)OCC(CO)(COC(=O)C=C)COC(=O)C=C,Potency,[2],1.6 µM (active)
same,Potency,[3],8.68 µM (active)
same,Potency,[4],> 92 µM
same,Potency,[1],inactive
same,Potency,[5],2 µM (active)
same,Potency,[6],2.51 µM (active)
same,caspase-3 activation,[7],-6.15% (active)
same,Potency,[8],2.51 µM (active)
same,caspase-3 activation,[11],-3.53% (active)
same,caspase-3 activation,[13],-6.03%
same,Potency,[14],inactive
same,Potency,[20],inactive
Cc1cc(O)c(C(C)(C)C)cc1Sc1cc(C(C)(C)C)c(O)cc1C,Potency,[2],16.3 µM (active)
same,Potency,[3],33.7 µM (active)
same,Potency,[4],32.3 µM (active)
same,Potency,[1],inactive
same,Potency,[6],25.1 µM (active)
same,Potency,[12],31.6 µM (active)
same,caspase-3 activation,[13],230% (active)
same,Potency,[14],inactive
same,Potency,[15],31.6 µM (active)
same,Potency,[16],39.8 µM (active)
same,Potency,[17],31.6 µM (active)
same,Potency,[18],31.6 µM (active)
same,Potency,[19],31.6 µM (active)
same,Potency,[20],39.8 µM (active)
